This note sets out measurements from paper PMC7862700, “An all-to-all approach to the identification of sequence-specific readers for epigenetic DNA modifications on cytosine”.

Test in all cases: DAPPL (digital affinity profiling via proximity ligation, sequencing); 10 mM Tris-HCl pH 7.5, 50 mM NaCl, 1 mM DTT, 4% glycerol, room temperature, 30 min; GST-TFs on glutathione beads, 16-mer random dsDNA library, 0.1% formaldehyde crosslink after washing; high values mean tight binding
For test [1], the target named is T1, FEV (Homo sapiens, UniProt Q99581 1-238).
T1 sequence: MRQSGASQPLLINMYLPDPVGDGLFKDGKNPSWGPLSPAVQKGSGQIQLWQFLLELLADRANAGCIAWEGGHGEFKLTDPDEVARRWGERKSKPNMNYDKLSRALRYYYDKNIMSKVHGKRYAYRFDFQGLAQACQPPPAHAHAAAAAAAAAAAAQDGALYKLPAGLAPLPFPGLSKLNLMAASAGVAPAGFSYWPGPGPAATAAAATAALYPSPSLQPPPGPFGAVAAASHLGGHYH
As to conditions: protein: recombinant; tags: N-terminal GST; dsDNA, one strand shown. The essentials:
(§1)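 Human transcription factors fused to GST were expressed in yeast, captured on glutathione beads, given DNA barcodes and pooled with a GST-only negative control. Pools were incubated with 200 nmole of a 16-mer random double-stranded DNA library in Tris/NaCl/DTT/glycerol buffer at room temperature for 30 min. They were then washed, crosslinked with 0.1% formaldehyde, proximity-ligated (BsaI/T4 ligase, 1 h, 37 °C), PCR-amplified and sequenced on an Illumina NextSeq500. Binding signal is each 6-mer's read frequency for a factor divided by its frequency for the GST control.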

Test [2] concerns the target ETV5 (Homo sapiens, UniProt P41161 1-510). As to conditions: protein: recombinant; tags: N-terminal GST; dsDNA, one strand shown. The essentials:
as §1

Test [3] addresses HSF1 (Homo sapiens, UniProt Q00613 1-529). As to conditions: protein: recombinant; tags: N-terminal GST; chain copies: 3; dsDNA, one strand shown. In short, it runs like this: as §1
Test [4] addresses T2, SPIC (Homo sapiens, UniProt Q8N5J4 1-248).
T2 sequence: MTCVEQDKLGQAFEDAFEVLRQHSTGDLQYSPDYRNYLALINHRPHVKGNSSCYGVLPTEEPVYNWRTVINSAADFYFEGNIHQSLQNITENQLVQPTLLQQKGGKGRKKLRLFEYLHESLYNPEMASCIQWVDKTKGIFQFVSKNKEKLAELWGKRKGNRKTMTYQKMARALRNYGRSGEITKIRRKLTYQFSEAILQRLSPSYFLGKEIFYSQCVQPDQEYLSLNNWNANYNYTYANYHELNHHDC
As to conditions: protein: recombinant; tags: N-terminal GST; dsDNA, one strand shown. The essentials: as §1

The target of test [5] is ELF4 (Homo sapiens, UniProt Q99607 1-663). As to conditions: protein: recombinant; tags: N-terminal GST; dsDNA, one strand shown. The essentials:
as §1

For test [6], the target named is T3, ELK4 (Homo sapiens, UniProt P28324-2 1-405).
T3 sequence: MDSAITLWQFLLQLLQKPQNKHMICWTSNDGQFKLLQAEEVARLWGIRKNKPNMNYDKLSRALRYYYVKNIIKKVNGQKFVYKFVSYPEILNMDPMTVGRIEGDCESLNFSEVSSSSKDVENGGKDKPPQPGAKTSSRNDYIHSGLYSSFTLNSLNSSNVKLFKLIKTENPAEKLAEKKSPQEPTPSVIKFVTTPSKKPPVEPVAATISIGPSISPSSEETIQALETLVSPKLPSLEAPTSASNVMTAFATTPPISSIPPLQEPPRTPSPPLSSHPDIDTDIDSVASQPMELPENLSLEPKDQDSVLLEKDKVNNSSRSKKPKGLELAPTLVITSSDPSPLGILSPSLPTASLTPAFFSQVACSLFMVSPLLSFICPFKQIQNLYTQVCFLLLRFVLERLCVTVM
As to conditions: protein: recombinant; tags: N-terminal GST; dsDNA, one strand shown. The essentials:
as §1

In test [7] the target is T4, ETV2 (Homo sapiens, UniProt O00321 1-342).
T4 sequence: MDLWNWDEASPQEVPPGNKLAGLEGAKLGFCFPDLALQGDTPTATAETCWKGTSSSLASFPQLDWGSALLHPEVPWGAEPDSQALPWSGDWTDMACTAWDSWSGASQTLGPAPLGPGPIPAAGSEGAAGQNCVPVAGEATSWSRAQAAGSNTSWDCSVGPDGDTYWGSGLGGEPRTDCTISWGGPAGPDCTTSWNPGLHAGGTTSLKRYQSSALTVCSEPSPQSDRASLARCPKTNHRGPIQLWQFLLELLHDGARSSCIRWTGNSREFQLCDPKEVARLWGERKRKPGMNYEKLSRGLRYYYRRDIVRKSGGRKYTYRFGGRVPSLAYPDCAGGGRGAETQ
As to conditions: protein: recombinant; tags: N-terminal GST; dsDNA, one strand shown. The essentials:
as §1

The target in test [8] is T5, ELF3 (Homo sapiens, UniProt P78545 1-371).
T5 sequence: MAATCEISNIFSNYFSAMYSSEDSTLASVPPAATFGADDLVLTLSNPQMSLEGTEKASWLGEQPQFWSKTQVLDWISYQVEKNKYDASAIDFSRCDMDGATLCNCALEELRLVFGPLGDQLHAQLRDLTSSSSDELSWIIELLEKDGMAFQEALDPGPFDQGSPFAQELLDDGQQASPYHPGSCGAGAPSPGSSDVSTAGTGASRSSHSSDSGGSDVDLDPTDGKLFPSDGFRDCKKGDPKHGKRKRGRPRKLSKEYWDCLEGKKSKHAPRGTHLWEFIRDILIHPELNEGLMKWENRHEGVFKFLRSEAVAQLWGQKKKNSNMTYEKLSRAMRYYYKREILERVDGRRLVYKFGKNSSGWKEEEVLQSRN
As to conditions: protein: recombinant; tags: N-terminal GST; dsDNA, one strand shown. In short, it runs like this:
as §1

The target in test [9] is CRX (Homo sapiens, UniProt O43186 1-299). As to conditions: protein: recombinant; tags: N-terminal GST; dsDNA, one strand shown. The essentials: as §1
Sequence of CRX (O43186 whole entry): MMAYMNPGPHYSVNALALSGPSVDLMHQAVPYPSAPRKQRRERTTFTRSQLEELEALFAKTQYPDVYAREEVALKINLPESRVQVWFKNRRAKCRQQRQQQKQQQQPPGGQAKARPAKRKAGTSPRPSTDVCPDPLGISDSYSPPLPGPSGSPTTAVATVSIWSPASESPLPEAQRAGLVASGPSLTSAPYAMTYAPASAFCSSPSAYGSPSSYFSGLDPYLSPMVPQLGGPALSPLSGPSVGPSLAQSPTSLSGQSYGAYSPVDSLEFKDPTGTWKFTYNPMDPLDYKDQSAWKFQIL
The target of test [10] is ETV1 (Homo sapiens, UniProt P50549 1-477). As to conditions: protein: recombinant; tags: N-terminal GST; dsDNA, one strand shown. In short, it runs like this:
as §1

The target in test [11] is T6, ERF (Homo sapiens, UniProt P50548 1-548).
T6 sequence: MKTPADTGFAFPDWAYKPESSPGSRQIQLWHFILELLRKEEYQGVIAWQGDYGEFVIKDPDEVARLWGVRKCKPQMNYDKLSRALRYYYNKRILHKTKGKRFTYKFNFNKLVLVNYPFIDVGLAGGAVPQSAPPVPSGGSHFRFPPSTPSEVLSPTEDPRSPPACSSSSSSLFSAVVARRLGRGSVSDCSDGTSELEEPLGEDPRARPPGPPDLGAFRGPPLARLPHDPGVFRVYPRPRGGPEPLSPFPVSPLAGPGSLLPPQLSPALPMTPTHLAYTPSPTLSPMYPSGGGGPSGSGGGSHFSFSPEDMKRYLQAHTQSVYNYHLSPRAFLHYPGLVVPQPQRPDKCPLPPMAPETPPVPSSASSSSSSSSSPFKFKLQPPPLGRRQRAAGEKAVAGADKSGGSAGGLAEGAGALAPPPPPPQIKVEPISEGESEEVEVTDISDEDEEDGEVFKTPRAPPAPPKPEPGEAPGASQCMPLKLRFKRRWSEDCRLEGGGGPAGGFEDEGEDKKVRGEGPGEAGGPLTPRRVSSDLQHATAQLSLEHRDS
As to conditions: protein: recombinant; tags: N-terminal GST; dsDNA, one strand shown. The essentials:
as §1

The target of test [12] is T7, ETV3L (Homo sapiens, UniProt Q6ZN32 1-361).
T7 sequence: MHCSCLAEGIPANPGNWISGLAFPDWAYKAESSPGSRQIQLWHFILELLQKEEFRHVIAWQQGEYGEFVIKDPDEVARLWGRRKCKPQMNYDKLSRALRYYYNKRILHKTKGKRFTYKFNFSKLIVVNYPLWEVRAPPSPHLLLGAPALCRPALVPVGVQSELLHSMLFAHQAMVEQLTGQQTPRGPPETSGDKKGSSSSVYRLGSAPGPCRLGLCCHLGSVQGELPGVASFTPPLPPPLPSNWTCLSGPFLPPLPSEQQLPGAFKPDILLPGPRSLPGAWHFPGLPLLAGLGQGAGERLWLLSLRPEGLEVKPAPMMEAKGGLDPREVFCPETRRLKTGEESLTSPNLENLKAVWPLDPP
As to conditions: protein: recombinant; tags: N-terminal GST; dsDNA, one strand shown. The essentials:
as §1

For test [13], the target named is T8, ETS2 (Homo sapiens, UniProt P15036 1-469).
T8 sequence: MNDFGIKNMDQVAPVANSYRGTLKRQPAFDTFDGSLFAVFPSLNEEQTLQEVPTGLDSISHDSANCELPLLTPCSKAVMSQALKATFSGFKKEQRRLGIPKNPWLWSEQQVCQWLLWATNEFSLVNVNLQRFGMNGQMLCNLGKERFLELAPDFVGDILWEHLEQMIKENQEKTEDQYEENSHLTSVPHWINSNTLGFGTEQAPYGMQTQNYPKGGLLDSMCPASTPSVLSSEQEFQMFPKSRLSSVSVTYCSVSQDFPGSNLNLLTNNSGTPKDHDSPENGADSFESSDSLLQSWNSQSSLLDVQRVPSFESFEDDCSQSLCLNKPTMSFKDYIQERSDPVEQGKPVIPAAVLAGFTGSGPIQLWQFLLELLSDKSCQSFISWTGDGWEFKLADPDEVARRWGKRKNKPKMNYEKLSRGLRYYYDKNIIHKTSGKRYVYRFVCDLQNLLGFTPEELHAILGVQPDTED
As to conditions: protein: recombinant; tags: N-terminal GST; dsDNA, one strand shown. The essentials:
as §1

Test [14] has as its target T9, SPDEF (Homo sapiens, UniProt O95238 1-335).
T9 sequence: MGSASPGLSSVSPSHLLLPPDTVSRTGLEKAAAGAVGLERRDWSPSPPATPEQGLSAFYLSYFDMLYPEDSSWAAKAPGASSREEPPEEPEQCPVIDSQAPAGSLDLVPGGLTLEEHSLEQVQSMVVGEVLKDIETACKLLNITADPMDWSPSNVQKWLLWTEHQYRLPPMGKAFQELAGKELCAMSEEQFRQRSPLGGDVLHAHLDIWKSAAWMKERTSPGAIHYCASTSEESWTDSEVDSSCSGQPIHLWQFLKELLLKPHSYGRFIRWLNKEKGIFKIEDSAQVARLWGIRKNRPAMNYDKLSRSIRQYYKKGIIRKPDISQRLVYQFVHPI
As to conditions: protein: recombinant; tags: N-terminal GST; dsDNA, one strand shown. In short, it runs like this:
as §1

Test [15] addresses T10, ETV7 (Homo sapiens, UniProt Q9Y603 1-341).
T10 sequence: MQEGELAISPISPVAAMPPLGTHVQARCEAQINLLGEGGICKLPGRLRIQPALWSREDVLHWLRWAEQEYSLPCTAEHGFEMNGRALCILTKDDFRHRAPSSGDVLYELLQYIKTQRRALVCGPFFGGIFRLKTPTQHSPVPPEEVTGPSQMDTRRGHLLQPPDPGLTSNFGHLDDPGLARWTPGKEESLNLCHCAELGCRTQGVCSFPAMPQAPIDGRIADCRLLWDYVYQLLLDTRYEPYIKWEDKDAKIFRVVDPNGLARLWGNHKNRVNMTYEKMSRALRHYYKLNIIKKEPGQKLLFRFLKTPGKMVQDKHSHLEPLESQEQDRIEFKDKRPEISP
As to conditions: protein: recombinant; tags: N-terminal GST; dsDNA, one strand shown. In short, it runs like this:
as §1

The target in test [16] is T11, ELF5 (Homo sapiens, UniProt Q9UKW6-2 1-255).
T11 sequence: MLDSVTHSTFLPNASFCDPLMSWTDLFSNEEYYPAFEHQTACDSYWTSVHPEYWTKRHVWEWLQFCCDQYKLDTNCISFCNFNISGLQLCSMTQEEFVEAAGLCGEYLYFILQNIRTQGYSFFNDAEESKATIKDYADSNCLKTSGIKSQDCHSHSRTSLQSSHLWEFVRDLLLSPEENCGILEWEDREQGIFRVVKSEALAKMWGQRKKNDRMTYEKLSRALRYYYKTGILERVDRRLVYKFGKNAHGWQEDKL
As to conditions: protein: recombinant; tags: N-terminal GST; dsDNA, one strand shown. In short, it runs like this:
as §1

In test [17] the target is T12, ETV3 (Homo sapiens, UniProt P41162-2 1-143).
T12 sequence: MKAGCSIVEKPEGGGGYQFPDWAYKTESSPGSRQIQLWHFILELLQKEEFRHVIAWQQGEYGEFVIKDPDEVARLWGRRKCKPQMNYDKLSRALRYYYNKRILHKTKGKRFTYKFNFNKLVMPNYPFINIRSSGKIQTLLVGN
As to conditions: protein: recombinant; tags: N-terminal GST; dsDNA, one strand shown. In short, it runs like this:
as §1

For test [18], the target named is ETV6 (Homo sapiens, UniProt P41212 1-452). As to conditions: protein: recombinant; tags: N-terminal GST; dsDNA, one strand shown. In short, it runs like this:
as §1

Sequence of ETV1 (P50549 whole entry): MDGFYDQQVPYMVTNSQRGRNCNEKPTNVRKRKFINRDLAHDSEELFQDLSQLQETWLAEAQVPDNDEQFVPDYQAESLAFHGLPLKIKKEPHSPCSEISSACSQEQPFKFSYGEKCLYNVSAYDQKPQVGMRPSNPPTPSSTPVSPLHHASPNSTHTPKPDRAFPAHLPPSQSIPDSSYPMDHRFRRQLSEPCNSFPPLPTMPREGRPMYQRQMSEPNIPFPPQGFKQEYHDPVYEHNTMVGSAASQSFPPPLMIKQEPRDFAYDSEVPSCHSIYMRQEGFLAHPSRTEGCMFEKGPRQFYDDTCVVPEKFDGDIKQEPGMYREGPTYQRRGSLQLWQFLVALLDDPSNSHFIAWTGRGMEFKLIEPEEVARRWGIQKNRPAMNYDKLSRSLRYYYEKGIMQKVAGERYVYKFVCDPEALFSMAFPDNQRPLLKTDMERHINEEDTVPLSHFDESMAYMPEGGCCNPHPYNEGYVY
Sequence of ETV6 (P41212 whole entry): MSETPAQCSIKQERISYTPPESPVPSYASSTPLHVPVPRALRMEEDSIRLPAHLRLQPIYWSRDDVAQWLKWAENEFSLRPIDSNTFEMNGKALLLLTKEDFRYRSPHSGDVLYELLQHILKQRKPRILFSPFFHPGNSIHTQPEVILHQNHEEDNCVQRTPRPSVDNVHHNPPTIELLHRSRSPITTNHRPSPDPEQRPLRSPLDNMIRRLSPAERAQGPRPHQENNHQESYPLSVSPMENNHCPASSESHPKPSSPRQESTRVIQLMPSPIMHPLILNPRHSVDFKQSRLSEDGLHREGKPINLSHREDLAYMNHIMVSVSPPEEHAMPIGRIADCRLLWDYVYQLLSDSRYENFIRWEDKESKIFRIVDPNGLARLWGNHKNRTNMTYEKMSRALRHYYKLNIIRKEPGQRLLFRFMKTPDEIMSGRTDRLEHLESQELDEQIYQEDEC
Sequence of ELF4 (Q99607 whole entry): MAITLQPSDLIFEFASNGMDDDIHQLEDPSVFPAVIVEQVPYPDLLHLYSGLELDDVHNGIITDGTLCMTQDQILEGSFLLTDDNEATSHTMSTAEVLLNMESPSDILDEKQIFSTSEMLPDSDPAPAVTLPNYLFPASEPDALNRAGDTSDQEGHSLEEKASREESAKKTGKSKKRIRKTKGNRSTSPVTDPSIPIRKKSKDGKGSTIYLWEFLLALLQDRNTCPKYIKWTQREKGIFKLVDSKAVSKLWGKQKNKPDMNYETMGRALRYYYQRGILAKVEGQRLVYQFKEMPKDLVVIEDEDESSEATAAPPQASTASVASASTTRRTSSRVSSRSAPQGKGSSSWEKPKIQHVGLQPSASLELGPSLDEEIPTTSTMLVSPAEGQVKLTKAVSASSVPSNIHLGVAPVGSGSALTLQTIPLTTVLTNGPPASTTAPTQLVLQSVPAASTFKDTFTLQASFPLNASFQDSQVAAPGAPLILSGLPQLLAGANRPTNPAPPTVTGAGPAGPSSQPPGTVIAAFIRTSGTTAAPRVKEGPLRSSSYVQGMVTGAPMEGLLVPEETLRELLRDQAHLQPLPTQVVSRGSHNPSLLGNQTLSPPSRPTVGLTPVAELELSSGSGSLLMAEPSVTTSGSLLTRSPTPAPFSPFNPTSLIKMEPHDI
Sequence of ETV5 (P41161 whole entry): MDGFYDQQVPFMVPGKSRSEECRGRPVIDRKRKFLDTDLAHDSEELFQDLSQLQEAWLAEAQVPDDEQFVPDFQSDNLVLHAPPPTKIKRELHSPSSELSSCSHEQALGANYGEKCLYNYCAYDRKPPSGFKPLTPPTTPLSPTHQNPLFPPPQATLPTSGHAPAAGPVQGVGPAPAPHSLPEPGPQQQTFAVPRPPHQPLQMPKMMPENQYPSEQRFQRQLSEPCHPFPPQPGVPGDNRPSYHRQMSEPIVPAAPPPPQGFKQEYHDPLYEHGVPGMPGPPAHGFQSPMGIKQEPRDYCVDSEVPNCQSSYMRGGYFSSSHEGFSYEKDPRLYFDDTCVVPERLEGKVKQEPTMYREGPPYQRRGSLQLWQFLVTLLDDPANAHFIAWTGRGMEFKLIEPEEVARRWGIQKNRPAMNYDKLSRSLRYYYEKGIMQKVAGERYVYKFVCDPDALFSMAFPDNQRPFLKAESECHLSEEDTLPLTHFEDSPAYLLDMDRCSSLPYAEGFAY
Sequence of HSF1 (Q00613 whole entry): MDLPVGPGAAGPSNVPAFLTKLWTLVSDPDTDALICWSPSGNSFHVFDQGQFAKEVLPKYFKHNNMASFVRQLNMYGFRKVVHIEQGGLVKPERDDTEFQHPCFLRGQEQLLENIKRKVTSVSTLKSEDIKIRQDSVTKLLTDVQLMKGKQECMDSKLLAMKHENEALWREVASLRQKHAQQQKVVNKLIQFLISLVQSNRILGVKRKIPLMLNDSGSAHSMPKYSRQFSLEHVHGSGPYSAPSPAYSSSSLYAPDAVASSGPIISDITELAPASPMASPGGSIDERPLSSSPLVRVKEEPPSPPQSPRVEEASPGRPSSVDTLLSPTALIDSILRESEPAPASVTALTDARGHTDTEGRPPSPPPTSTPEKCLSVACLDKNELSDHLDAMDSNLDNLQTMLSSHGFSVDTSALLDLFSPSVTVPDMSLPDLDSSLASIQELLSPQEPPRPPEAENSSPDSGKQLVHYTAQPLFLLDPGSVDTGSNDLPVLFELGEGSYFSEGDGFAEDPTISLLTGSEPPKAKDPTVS

On to ACGAAT, for which the binding signal was 1.17 fold enrichment (6-mer frequency, TF over GST control) in test [1]; 1.14 fold enrichment (6-mer frequency, TF over GST control) in [2]; 1.39 fold enrichment (6-mer frequency, TF over GST control) in [3]; 1.16 fold enrichment (6-mer frequency, TF over GST control) in [4]; 1.11 fold enrichment (6-mer frequency, TF over GST control) in [5]; 1.2 fold enrichment (6-mer frequency, TF over GST control) in test [6]. In addition, the binding signal in test [7] was 1.15 fold enrichment (6-mer frequency, TF over GST control); in [8], 1.12 fold enrichment (6-mer frequency, TF over GST control); in test [9] it was 1.21 fold enrichment (6-mer frequency, TF over GST control); in [10], 1.14 fold enrichment (6-mer frequency, TF over GST control); in test [11], 1.17 fold enrichment (6-mer frequency, TF over GST control); in test [12] it was 1.15 fold enrichment (6-mer frequency, TF over GST control). In addition, the binding signal in test [13] is 1.1 fold enrichment (6-mer frequency, TF over GST control); in test [14], 1.13 fold enrichment (6-mer frequency, TF over GST control); in test [15], 1.23 fold enrichment (6-mer frequency, TF over GST control); in test [16] it was 1.11 fold enrichment (6-mer frequency, TF over GST control); in test [17], 1.11 fold enrichment (6-mer frequency, TF over GST control); in test [18], 1.11 fold enrichment (6-mer frequency, TF over GST control).
